# Records with an inconclusive call do not appear. Entries that show only a call come without a potency. Activity calls are given as the source filed them. The call rests on the fitted dose curve; in most records, active means well fitted inhibition curve with a large enough effect; inconclusive means small, poorly fitted or top-dose-only effect; inactive means flat fitted curve, though single readings scatter.
# Tests used:
# Test in all cases: qHTS profiling for inhibitors of Plasmodium falciparum proliferation (AID 504749); further: nearly all actives have a fitted effect of over 60% in size
# Conditions in all cases: P. falciparum in erythrocytes, SYBR Green DNA, 72 h; series mostly up to 28.7 µM
# CP215 = tested on: CP215
# Summary of the method: (§1)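 Three-day growth assay of blood-stage parasites in erythrocytes (0.3% parasitemia, 2.5% hematocrit) at 37 C, 5% CO2, quantified by SYBR Green DNA staining after overnight detergent lysis.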
# CP217 = tested on: CP217
# Summary of the method: as §1
# CP237 = tested on: CP237
# Summary of the method: as §1
# CP238 = tested on: CP238
# Summary of the method: as §1
# CP252 = tested on: CP252
# Summary of the method: as §1
# CP260 = tested on: CP260
# Summary of the method: as §1
# CP266 = tested on: CP266
# Summary of the method: as §1
# CP269 = tested on: CP269
# Summary of the method: as §1
# CP286 = tested on: CP286
# Summary of the method: as §1
# CP297 = tested on: CP297
# Summary of the method: as §1
# CP201 = tested on: CP201
# Summary of the method: as §1
# CP211 = tested on: CP211
# Summary of the method: as §1
# CP247 = tested on: CP247
# Summary of the method: as §1
# CP250 = tested on: CP250
# Summary of the method: as §1
# CP256 = tested on: CP256
# Summary of the method: as §1
# CP262 = tested on: CP262
# Summary of the method: as §1
# CP268 = tested on: CP268
# Summary of the method: as §1
# CP291 = tested on: CP291
# Summary of the method: as §1
# CP265 = tested on: CP265
# Summary of the method: as §1
# CP203 = tested on: CP203
# Summary of the method: as §1
# Potency means the concentration at half of the fitted maximal effect.
Compound,Potency (CP215),Potency (CP217),Potency (CP237),Potency (CP238),Potency (CP252),Potency (CP260),Potency (CP266),Potency (CP269),Potency (CP286),Potency (CP297),Potency (CP201),Potency (CP211),Potency (CP247),Potency (CP250),Potency (CP256),Potency (CP262),Potency (CP268),Potency (CP291),Potency (CP265),Potency (CP203)
Oc1cc(Cl)ccc1Oc1ccc(Cl)cc1Cl,13.5 µM (active),7.94 µM (active),7.08 µM (active),10 µM (active),7.94 µM (active),11.2 µM (active),inactive,12 µM (active),12.6 µM (active),15.1 µM (active),,,,,,,,,,
CC(C)NCC(O)c1ccccc1Cl (configuration not stated),,10 µM (active),5.01 µM (active),,,11.2 µM (active),inactive,,10 µM (active),15.1 µM (active),inactive,,,,,,,,,
COc1ccc(C(CN(C)C)C2(O)CCCCC2)cc1 (configuration not stated),inactive,inactive,7.08 µM (active),inactive,inactive,inactive,,inactive,inactive,,inactive,inactive,inactive,inactive,inactive,inactive,inactive,inactive,,
C[C@]12C/C(=C/O)C(=O)C[C@@H]1CC[C@@H]1[C@@H]2CC[C@@]2(C)[C@H]1CC[C@]2(C)O,inactive,inactive,inactive,inactive,inactive,inactive,inactive,inactive,inactive,inactive,inactive,inactive,,inactive,inactive,inactive,inactive,,inactive,
CC1NCCOC1c1ccccc1 (configuration not stated),inactive,inactive,,inactive,inactive,inactive,inactive,inactive,inactive,inactive,inactive,inactive,inactive,inactive,inactive,inactive,inactive,inactive,inactive,
O=C1NCN(c2ccccc2)C12CCN(CC1COc3ccccc3O1)CC2 (configuration not stated),inactive,inactive,,inactive,inactive,,inactive,inactive,inactive,inactive,inactive,inactive,inactive,inactive,inactive,inactive,inactive,inactive,inactive,
COc1ccc(C(=O)c2c(C)n(CCN3CCOCC3)c3ccccc23)cc1,inactive,inactive,inactive,inactive,inactive,inactive,,inactive,inactive,inactive,inactive,inactive,inactive,,inactive,inactive,inactive,inactive,inactive,
CCC(C(N)=O)N1CCCC1=O (configuration not stated),inactive,inactive,inactive,inactive,inactive,inactive,inactive,inactive,inactive,inactive,inactive,inactive,inactive,inactive,inactive,,inactive,inactive,inactive,
CCCC(C)(COC(N)=O)COC(=O)NC(C)C (configuration not stated),inactive,inactive,inactive,inactive,inactive,inactive,inactive,inactive,inactive,inactive,inactive,inactive,inactive,inactive,inactive,inactive,inactive,inactive,inactive,
O=c1[nH]c2ccccc2n1C1CCN(CCCC(c2ccc(F)cc2)c2ccc(F)cc2)CC1,13.5 µM (active),inactive,7.94 µM (active),inactive,inactive,12.6 µM (active),inactive,,11.2 µM (active),,inactive,,inactive,inactive,,inactive,inactive,inactive,inactive,
CC(C)(C)NCC(O)c1cc(Cl)c(N)c(Cl)c1 (configuration not stated),,inactive,7.94 µM (active),,,,inactive,,inactive,,inactive,inactive,inactive,inactive,inactive,,inactive,,,
CCN(CC)CCN1C(=O)CN=C(c2ccccc2F)c2cc(Cl)ccc21,inactive,inactive,,,inactive,inactive,inactive,inactive,inactive,inactive,inactive,,inactive,inactive,inactive,inactive,inactive,,,
Oc1ccc(Cl)cc1Cc1ccccc1,,,,inactive,,,inactive,,inactive,,inactive,inactive,,inactive,,inactive,,,,
CC(C)(N)Cc1ccc(Cl)cc1,inactive,inactive,8.91 µM (active),inactive,inactive,inactive,inactive,inactive,inactive,,inactive,inactive,inactive,inactive,inactive,inactive,,inactive,,
CCC1(C2=NCCN2)Cc2ccccc2O1 (configuration not stated),,,10 µM (active),,,,,,,9.53 µM (active),,,,,,inactive,,,,10.7 µM (active)
O=C(O)c1ccc2[nH]cc(CCCCN3CC=C(c4ccccc4)CC3)c2c1,inactive,inactive,inactive,inactive,inactive,inactive,inactive,inactive,inactive,,inactive,inactive,,inactive,inactive,inactive,inactive,inactive,inactive,
Cc1ccc(-c2nc3ccc(C)cn3c2CC(=O)N(C)C)cc1,inactive,inactive,inactive,inactive,inactive,inactive,inactive,inactive,inactive,,inactive,inactive,inactive,inactive,,inactive,inactive,inactive,inactive,
CCOC(=O)C1(c2ccccc2)CCN(CCC(C#N)(c2ccccc2)c2ccccc2)CC1,4.26 µM (active),3.16 µM (active),3.98 µM (active),3.16 µM (active),3.55 µM (active),3.55 µM (active),6.01 µM (active),4.26 µM (active),2.82 µM (active),5.36 µM (active),4.26 µM (active),,4.47 µM (active),3.55 µM (active),1.58 µM (active),5.36 µM (active),3.79 µM (active),4.26 µM (active),2.51 µM (active),

# — PubChem BioAssay (NCATS)
